Assay results published in PubChem BioAssay (NCI).
Compounds without any hit were thinned out: in the full panel of roughly 83,000, 20% have a hit.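 Activity criterion: percent growth below 10, measured after cells in 96-well plates were exposed to a single compound concentration for 48 hours.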 Activity calls are given as the source filed them.

Key:
Experiment in all cases: NCI-60 one-dose screen, 48 h (100 = growth as untreated, 0 = no growth, -100 = all killed)
Conditions in all cases: 10 µM unless noted
DU-145 prostate = tested on: DU-145 prostate
K-562 leukemia = tested on: K-562 leukemia
MALME-3M melanoma = tested on: MALME-3M melanoma
MDA-MB-231 breast = tested on: MDA-MB-231 breast
RXF 393 renal = tested on: RXF 393 renal
SF-268 CNS = tested on: SF-268 CNS
SF-295 CNS = tested on: SF-295 CNS
SF-539 CNS = tested on: SF-539 CNS
UACC-257 melanoma = tested on: UACC-257 melanoma
M14 melanoma = tested on: M14 melanoma
HCT-15 colon = tested on: HCT-15 colon
HT29 colon = tested on: HT29 colon
SNB-75 CNS = tested on: SNB-75 CNS
SNB-19 CNS = tested on: SNB-19 CNS
U251 CNS = tested on: U251 CNS
PC-3 prostate = tested on: PC-3 prostate
SK-MEL-5 melanoma = tested on: SK-MEL-5 melanoma
UACC-62 melanoma = tested on: UACC-62 melanoma
LOX IMVI melanoma = tested on: LOX IMVI melanoma
SK-MEL-28 melanoma = tested on: SK-MEL-28 melanoma

Measured: growth

CCN1CCN(CC(=O)Nc2nc3ccc(NCc4ccc(Cl)cc4)cc3s2)CC1
active: K-562 leukemia 2.71% | MALME-3M melanoma 0.984% | UACC-257 melanoma 7.11% | M14 melanoma -76.6% | HCT-15 colon 0.991% | SK-MEL-5 melanoma -37.9% | UACC-62 melanoma -12%
inactive: DU-145 prostate 89.6% | MDA-MB-231 breast 51.9% | RXF 393 renal 51.2% | SF-268 CNS 71% | SF-295 CNS 81.6% | SF-539 CNS 64.3% | HT29 colon 19.6% | SNB-75 CNS 103% | SNB-19 CNS 79.6% | U251 CNS 58.2% | PC-3 prostate 52.7% | LOX IMVI melanoma 16.9% | SK-MEL-28 melanoma 24.7%

COc1ccc(OC)c([N+](=O)[O-])c1C(=O)CNC(C)=O
inactive: DU-145 prostate 109% | K-562 leukemia 103% | MALME-3M melanoma 112% | MDA-MB-231 breast 98.4% | RXF 393 renal 101% | SF-268 CNS 102% | SF-295 CNS 95.2% | SF-539 CNS 101% | UACC-257 melanoma 105% | M14 melanoma 107% | HCT-15 colon 95.8% | HT29 colon 109% | SNB-75 CNS 107% | SNB-19 CNS 93.5% | U251 CNS 97% | PC-3 prostate 101% | SK-MEL-5 melanoma 101% | UACC-62 melanoma 95.8% | LOX IMVI melanoma 103% | SK-MEL-28 melanoma 114%

O=C(Nc1cc(-c2cccnc2)nc(NCCCN2CCOCC2)n1)c1cc(Br)cc(C(F)(F)F)c1
active: K-562 leukemia 8.84% | MALME-3M melanoma -7.83% | SF-295 CNS -22.8% | UACC-257 melanoma -27.1% | M14 melanoma -72.1% | HCT-15 colon 6.87% | HT29 colon 8.99% | SK-MEL-5 melanoma 3.78% | UACC-62 melanoma -6.13% | LOX IMVI melanoma -16.8% | SK-MEL-28 melanoma -49.8%
inactive: DU-145 prostate 82.6% | MDA-MB-231 breast 32.7% | RXF 393 renal 52.8% | SF-268 CNS 60.9% | SF-539 CNS 66.5% | SNB-75 CNS 72.1% | SNB-19 CNS 69.6% | U251 CNS 33.1% | PC-3 prostate 57.7%

CC(C)=CC/C=C(/C)[C@H]1CC[C@]2(C)[C@@H]1CC[C@@H]1[C@@]3(C)CCC(=O)NC(C)(C)[C@@H]3CC[C@]12C
inactive: DU-145 prostate 12.2% [100 µM] | SF-268 CNS 10.9% [100 µM] | UACC-257 melanoma 14.8% [100 µM] | M14 melanoma 15.7% [100 µM] | HCT-15 colon 11.7% [100 µM] | SNB-75 CNS 19.7% [100 µM] | SNB-19 CNS 24.9% [100 µM] | PC-3 prostate 16.5% [100 µM]
active: K-562 leukemia 6.71% [100 µM] | MALME-3M melanoma -85.2% [100 µM] | MDA-MB-231 breast -35.9% [100 µM] | RXF 393 renal -72.3% [100 µM] | SF-295 CNS -22.5% [100 µM] | SF-539 CNS -92.2% [100 µM] | HT29 colon -0.044% [100 µM] | U251 CNS -67% [100 µM] | SK-MEL-5 melanoma -93.5% [100 µM] | UACC-62 melanoma -24.4% [100 µM] | LOX IMVI melanoma -90.1% [100 µM] | SK-MEL-28 melanoma -77.3% [100 µM]

CCOC(=O)CCC[P+](c1ccccc1)(c1ccccc1)c1ccccc1
inactive: DU-145 prostate 90% | K-562 leukemia 57.9% | MALME-3M melanoma 75.4% | MDA-MB-231 breast 80.9% | RXF 393 renal 108% | SF-268 CNS 83.2% | SF-295 CNS 105% | SF-539 CNS 89.5% | UACC-257 melanoma 27.2% | M14 melanoma 87.9% | HCT-15 colon 102% | HT29 colon 70.2% | SNB-75 CNS 86.8% | SNB-19 CNS 96% | U251 CNS 52.6% | PC-3 prostate 69.5% | SK-MEL-5 melanoma 48.5% | UACC-62 melanoma 65% | LOX IMVI melanoma 83% | SK-MEL-28 melanoma 83.8%

Cc1ccc(S(=O)(=O)N/N=C2\CC3CCC2(C)C3(C)C)cc1 (stereo not given)
inactive: DU-145 prostate 105% | K-562 leukemia 120% | MALME-3M melanoma 103% | MDA-MB-231 breast 89% | RXF 393 renal 89.4% | SF-268 CNS 116% | SF-295 CNS 94% | SF-539 CNS 102% | UACC-257 melanoma 87.8% | M14 melanoma 77.9% | HCT-15 colon 99.7% | HT29 colon 108% | SNB-75 CNS 81.8% | SNB-19 CNS 98.1% | U251 CNS 96.1% | PC-3 prostate 86.2% | SK-MEL-5 melanoma 101% | UACC-62 melanoma 77.2% | LOX IMVI melanoma 92.3% | SK-MEL-28 melanoma 102%

Cc1cc(C)c(-c2cc(O)c(-c3c(C)cc(C)cc3C)cc2O)c(C)c1
active: K-562 leukemia 8.34% | SF-539 CNS -25.8% | HT29 colon 8.84% | SNB-75 CNS -10.3%
inactive: DU-145 prostate 20.3% | MALME-3M melanoma 54.9% | MDA-MB-231 breast 51.5% | RXF 393 renal 18% | SF-268 CNS 55.3% | SF-295 CNS 30.2% | UACC-257 melanoma 73.8% | M14 melanoma 20.7% | HCT-15 colon 23.6% | SNB-19 CNS 45.9% | U251 CNS 25.2% | PC-3 prostate 43.2% | SK-MEL-5 melanoma 25.5% | UACC-62 melanoma 34.2% | LOX IMVI melanoma 41.8% | SK-MEL-28 melanoma 42.8%

CCCCCC1CCCCN1C(=O)OCCCC (stereo not given)
active: UACC-257 melanoma -7.74%
inactive: DU-145 prostate 118% | K-562 leukemia 109% | MALME-3M melanoma 88.9% | MDA-MB-231 breast 77.5% | RXF 393 renal 96.9% | SF-268 CNS 99.1% | SF-295 CNS 89.3% | SF-539 CNS 92% | M14 melanoma 105% | HCT-15 colon 101% | HT29 colon 103% | SNB-75 CNS 81.4% | SNB-19 CNS 105% | U251 CNS 104% | PC-3 prostate 111% | SK-MEL-5 melanoma 99.4% | UACC-62 melanoma 76.4% | LOX IMVI melanoma 94.7% | SK-MEL-28 melanoma 116%
